Measurements reported in PubChem BioAssay (NCI).
The panel holds about 83,000 compounds, 20% with a hit somewhere; the sample as a whole holds those more often.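 Negative percent growth values reflect cell death: -40 means 40% of the cells present at the start died, and -100 means all died.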 Unmarked numbers belong to inactive results. The source made the active and inactive calls. The calls were made as follows: active = growth percent below 10; inactive = the rest.

Experiments:
Test in all cases: NCI-60 one-dose screen, 48 h (100 = growth as untreated, 0 = no growth, -100 = all killed)
Conditions in all cases: 10 µM unless noted
[1] = system: SR leukemia
[2] = system: RPMI-8226 leukemia
[3] = system: OVCAR-8 ovarian
[4] = system: OVCAR-5 ovarian
[5] = system: OVCAR-4 ovarian
[6] = system: IGROV1 ovarian
[7] = system: OVCAR-3 ovarian
[8] = system: NCI/ADR-RES ovarian
[9] = system: T-47D breast
[10] = system: BT-549 breast
[11] = system: MDA-MB-435 melanoma
[12] = system: SW-620 colon
[13] = system: MCF7 breast
[14] = system: HCT-116 colon
[15] = system: HCC-2998 colon
[16] = system: KM12 colon
[17] = system: HS 578T breast
[18] = system: SK-OV-3 ovarian

Compound	growth [1]	growth [2]	growth [3]	growth [4]	growth [5]	growth [6]	growth [7]	growth [8]	growth [9]	growth [10]	growth [11]	growth [12]	growth [13]	growth [14]	growth [15]	growth [16]	growth [17]	growth [18]
O=C(/C=C/C12c3ccccc3C(c3ccccc31)C1C(=O)NC(=O)C12)c1ccc(Cl)cc1 (stereo unspecified)	13.3%	-10.1% (active)	16%	-2.53% (active)	30.4%	-38.6% (active)	-57.8% (active)	4.42% (active)	39.9%	9.59% (active)	-19.4% (active)	-3.94% (active)	10.6%	-27.8% (active)	-67% (active)	-36.6% (active)	–	–
COc1ccc(OC)c(Nc2nc3nonc3nc2Nc2cc(OC)ccc2OC)c1	79.2%	36.1%	47.8%	92.3%	-27.6% (active)	95.3%	26%	44.8%	–	–	43.1%	57.3%	65.7%	17.6%	56.7%	67.4%	44.6%	–
COc1cc(C(=O)/C=C/c2c(C(F)(F)F)nc3ccccn23)cc(OC)c1OC	-9.2% (active)	-14.6% (active)	3.68% (active)	–	8.45% (active)	9.02% (active)	-57.3% (active)	–	8.03% (active)	10.4%	-10.2% (active)	-29.6% (active)	-44.7% (active)	-84.3% (active)	-97.2% (active)	–	–	-1.92% (active)
COc1ccc(C2CC(c3ccc4ccccc4c3)=NN2c2nc(O)c(C3=c4cc(Cl)ccc4=NC3=O)s2)cc1 (stereo unspecified)	-34.4% (active)	-3.59% (active)	-16.1% (active)	-7.92% (active)	-61.5% (active)	-11.5% (active)	-83.1% (active)	58.8%	-79.9% (active)	-26% (active)	-64.6% (active)	-42.4% (active)	-22.4% (active)	–	-54.1% (active)	-59.3% (active)	-5.85% (active)	–
CCc1cc(Cc2cc(CC)cc(C(C)(C)C)c2O)c(O)c(C(C)(C)C)c1	-13.6% (active)	7.4% (active)	20.4%	–	14.3%	36.3%	32.1%	–	-0.979% (active)	40.5%	18.4%	23.3%	11.2%	6.96% (active)	4.71% (active)	19.4%	–	20.6%
Cc1c2c(cn1Cc1ccccc1)CCc1cn[nH]c1-2	51.6%	70.8%	94.6%	–	81.3%	84.5%	100%	–	90.3%	96.5%	26.8%	95.8%	81.5%	89.5%	86.1%	78.8%	–	114%
COc1ccc(NC(=O)c2cccc(-c3cc(=O)c4c(O)c(OC)c(OC)cc4o3)c2)cc1	80.8%	92.5%	80.6%	97.5%	97.5%	95.1%	50.6%	85.3%	–	31%	105%	102%	93.3%	70.5%	101%	103%	56.1%	–
CC(=O)c1cc2c(o1)C(=O)c1ccccc1C2=O	1.01% (active)	-44% (active)	-43.8% (active)	-86.1% (active)	-96.9% (active)	-66.9% (active)	-85.5% (active)	-13.2% (active)	-25.3% (active)	-87.7% (active)	-94.4% (active)	-77.4% (active)	-65.6% (active)	-83.6% (active)	-87.8% (active)	-63.6% (active)	–	–
COc1cc(NC(=O)c2cccc(-c3cc(=O)c4c(O)c(OC)c(OC)cc4o3)c2)cc(OC)c1OC	54.4%	27%	23.1%	77.4%	58.6%	70.4%	23.8%	49.4%	–	7% (active)	65.4%	73.3%	49.4%	44.8%	66%	–	-3.91% (active)	–
COc1cc(CNC(=O)/C=C/C=C/c2ccc3c(c2)OCO3)ccc1OCc1cn(-c2ccc(Cl)c(Cl)c2)nn1	24.8%	20.9%	11.3%	-19.8% (active)	-62.7% (active)	6.63% (active)	-62.8% (active)	15.9%	-4.43% (active)	-8.89% (active)	-18.3% (active)	-33.4% (active)	-46.2% (active)	-30.6% (active)	51.1%	1.12% (active)	–	–
O=c1cc(-c2ccc(OCc3ccccc3)cc2)oc2c(I)c(OCc3ccccc3)cc(OCc3ccccc3)c12	94.3%	108%	99.6%	103%	100%	100%	104%	101%	–	–	102%	106%	101%	95.8%	105%	91.8%	88.3%	–
COc1cc(C(=O)/C=C/c2c(-c3ccc(F)cc3)nc3ncccn23)cc(OC)c1OC	9.6% (active)	11.3%	48.3%	–	46.5%	47.8%	19.1%	–	59.8%	32.5%	11.9%	32.2%	10%	17.7%	44.1%	22.3%	–	63.9%
C[C@]12CCC(=O)C[C@H]1CC[C@@H]1[C@@H]2CC[C@@]2(C)[C@H]1CC[C@]2(O)C(=O)CO	106%	103%	108%	92.3%	–	103%	115%	107%	99.5%	105%	102%	108%	91.1%	110%	–	110%	99.1%	105%
CC1(C)N=C(N)N=C(N)N1c1ccc(Cl)c(Cl)c1	39.5%	48.2%	28.7%	–	54.5%	41.2%	53%	–	69.8%	42.9%	27.4%	43.1%	21.4%	24.9%	20.8%	38.8%	–	39.5%
O=C(CCCCCCCn1cc(-c2cccnc2)nn1)Nc1ccccc1-c1ccccc1	49.2%	30.5%	20%	62.6%	41.7%	28.3%	48.8%	24.1%	28%	–	22.5%	20.6%	38.5%	–	38.1%	29.4%	66.4%	–
COc1cc(C(=O)Nc2cc(O)c(CC=C(C)C)c(O)c2)cc2c1O[C@]1(C)CC[C@@H](O)C(C)(C)[C@H]1C2	14.2%	-24.3% (active)	31.3%	53%	58.6%	61.1%	27.7%	81.3%	3.79% (active)	29.6%	24.9%	7.03% (active)	6.62% (active)	13.2%	7.4% (active)	18.2%	–	–
CSc1ccc(Cl)c(C(=O)Nc2sccc2C(N)=O)c1	104%	95.3%	94.4%	98.2%	83.5%	105%	100%	99%	–	–	110%	96.5%	64.8%	–	102%	99.8%	99.4%	–
CCCCCCCC/C=C/CCCCCCCC1=NCC[N+]1(CCO)CCO	17.4%	38.6%	80.6%	77.5%	–	-8.63% (active)	59.9%	94.9%	90.5%	–	65.1%	71.4%	66.5%	59.8%	72%	40.4%	88.6%	88%
COc1cc(/C=C/C(=O)c2cccc(-n3cc(-c4ccc(Cl)cc4)[nH]c3=O)c2)cc(OC)c1OC	-15.8% (active)	-27.1% (active)	29.3%	–	76.9%	13.1%	15.8%	–	41.1%	86.2%	27.1%	-19.4% (active)	11.9%	-45.7% (active)	75.8%	46%	–	84.8%
